This assay is described as follows: PAX5 cellular inhibition readout – cell-based, plate reader, dry powder samples, selectivity assay for PAX8 inhibitor project, dose response (AID 743047). To be noted: cell-based PAX5 selectivity counter-screen; series mostly up to 50 µM.

Molecules are shown by their SMILES. Entries with a potency or affinity are not part of this list. Values without a mark were called inactive. Calls of active or inactive are those of the source. No rule for the calls is given here.

`O=C(CCCN1C(=O)/C(=C\c2cccc(Br)c2)SC1=S)Nc1ccccn1`: the outcome was inactive.

As to `CN(C[C@H]1N[C@@H](CO)[C@@H]1c1ccc(C2=CCCC2)cc1)C(=O)c1cccc(F)c1`, the activity change, negative = inhibition is 243% [at 8 µM].

For the molecule `CN(C)CCCN(C(=O)CCOc1ccccc1)c1nc2c(F)cccc2s1`, the outcome was inactive.

With `CC(=O)Nc1ccc(NC(=O)c2nc(S(=O)(=O)Cc3ccccc3)ncc2Cl)cc1`, the molecule was called inactive.

For `C[C@H](CO)N1C[C@H](C)[C@H](CN(C)C(=O)Nc2ccc(-c3cccs3)cc2)OCc2cnnn2CCCC1=O`, the outcome was inactive.

As to `COc1ccc(S(=O)(=O)Nc2ccc3c(c2)CC(=O)N([C@@H](C)CO)C[C@@H](C)[C@@H](CN(C)Cc2ccc(-c4ccccc4)cc2)O3)cc1`, the molecule was classed as inactive.

Consider `CC1(C)CC(=O)c2sc(NC(=O)CCS(=O)(=O)c3ccccc3)nc2C1`, for which the call was inactive.

For `COc1ccc(OC)c2sc(N(CCCN(C)C)C(=O)CCS(=O)(=O)c3ccccc3)nc12`, the outcome was inactive.

In the case of `O=C1/C(=C/c2ccccc2F)SC(=S)N1CC(=O)N1CCCCC1c1cccnc1` (stereo unspecified), the molecule was called inactive.

With `Cc1ccc(-c2csc(NC3OC(=O)c4ccccc43)n2)cc1` (stereo unspecified), the molecule was classed as inactive.

In the case of `CN(C[C@H]1N[C@@H](CO)[C@@H]1c1ccc(C2=CCCC2)cc1)C(=O)c1ccc(F)cc1`, the activity change, negative = inhibition was 225% [at 8 µM].

As for `COCC(=O)N1[C@H](CO)[C@H](c2ccc(-c3cccnc3)cc2)[C@@H]1C#N`, the outcome was inactive.

Turning to `N#C[C@H]1N[C@H](CO)[C@@H]1c1ccc(C#Cc2ccccc2F)cc1`, the call was inactive.

On to `O=C(CCS(=O)(=O)c1ccccc1)Nc1nc2ccc(F)cc2s1`, for which the call was inactive.

With `C[C@@H]1CN([C@H](C)CO)C(=O)CCCn2cc(nn2)CO[C@H]1CN(C)C(=O)Nc1ccc(-c2cccs2)cc1`, the result was inactive.

For the molecule `CC(C)(C)c1nnc(NC(=O)CCS(=O)(=O)c2ccccc2)s1`, the molecule was classed as inactive.

Consider `COc1cccc2sc(N(CCCN(C)C)C(=O)CCS(=O)(=O)c3ccccc3)nc12`, for which the call was inactive.

Take `O=C(CCCN1C(=O)/C(=C\c2cccc(Br)c2)SC1=S)Nc1cccnc1`: the molecule was called inactive.

Consider `Cc1cc(NC(=O)CCCS(=O)(=O)c2nc(-c3cccs3)cc(C(F)(F)F)n2)no1`, for which the call was inactive.

`Cc1ccc2cccc(NS(=O)(=O)c3ccccc3)c2n1`: the call was inactive.

As to `COc1ccc(-c2cc(C(F)(F)F)nc(S(=O)(=O)CCCC(=O)Nc3cc(C)on3)n2)cc1OC`, the call was inactive.

As for `O=C(c1cc(-c2cccs2)on1)N1CCN(C(c2ccccc2)c2ccccc2)CC1`, the molecule was classed as inactive.

Take `COc1cc(/C=C2\SC(=S)N(CCC(=O)N3CCCCC3)C2=O)cc(OC)c1OC`: the call was inactive.

Consider `N#C[C@H]1[C@@H](c2ccc(C#Cc3cccc(F)c3)cc2)[C@@H](CO)N1C(=O)C1CCCC1`, for which the outcome was inactive.

Turning to `C[C@H]1CN([C@@H](C)CO)C(=O)CCCn2nncc2CO[C@@H]1CN(C)C(=O)Nc1ccc(-c2cccs2)cc1`, the molecule was called inactive.

Consider `C[C@H](CO)N1C[C@H](C)[C@@H](CN(C)Cc2ccc(-c3ccccc3)cc2)Oc2ccc(NC(=O)C3CC3)cc2CC1=O`, for which the outcome was inactive.

Source of the values: PubChem BioAssay AID743047 (Broad Institute, 2013).
